The nature of assay [1]: NCI Yeast Anticancer Drug Screen. Data for the rad50 strain (AID 155).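 Further: 0% = growth of vehicle-only cultures of the same strain.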 The note with it: S. cerevisiae rad50 strain growth inhibition, stronger effect = higher value. A digest of the protocol:
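Genetically altered yeast (DNA repair pathway); compound treatment; growth inhibition vs vehicle ctrl.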

The nature of assay [2]: NCI Yeast Anticancer Drug Screen. Data for the mec2-1 strain (AID 157). The following applies: S. cerevisiae mec2-1 strain, stronger effect = higher value. The method, boiled down: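 Readout is yeast growth inhibition, normalised to vehicle-treated controls, in the mec2-1 strain exposed to compound.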
A short description of assay [3]: NCI Yeast Anticancer Drug Screen. Data for the sgs1 mgt1 strain (AID 161).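 Further: 0% = growth of cultures given vehicle only.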 The following applies: S. cerevisiae sgs1 mgt1 strain, stronger effect = higher value. A digest of the protocol:
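Percent growth inhibition was derived by comparing compound-exposed mutant yeast with vehicle-exposed cultures. The strain carries alterations in DNA damage repair.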

Assay [4] in a line: NCI Yeast Anticancer Drug Screen. Data for the cln2 rad14 strain (AID 165).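 Further: 0% = growth equal to vehicle treated cultures.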 The following applies: S. cerevisiae cln2 rad14 strain, stronger effect = higher value. The method, boiled down: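 Relative to vehicle controls, growth inhibition of compound-treated cln2 rad14 yeast was recorded.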
A short description of assay [5]: NCI Yeast Anticancer Drug Screen. Data for the bub3 strain (AID 167). The note with it: S. cerevisiae bub3 mutant strain, stronger effect = higher value. The method, boiled down:
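Yeast carrying a defined mutation is treated with each compound, and growth is compared with that of vehicle-exposed cells to give inhibition.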

Assay [6] in a line: NCI Yeast Anticancer Drug Screen. Data for the mlh1 rad18 strain (AID 175). The note with it: S. cerevisiae mlh1 rad18 strain growth inhibition, stronger effect = higher value. The method, boiled down:
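Test agents were incubated with a yeast strain of defined genotype (DNA damage repair defect). Inhibition of growth was derived by comparison with vehicle-exposed cultures.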

[7] abbreviates: at 5.0 µM (retest, dose inferred, filed as 0.5).
Where [8] appears, read: at 50.0 µM (retest, dose inferred, filed as 5.0).

The structures appear in SMILES notation. Compounds without any hit were thinned out: in the full panel of roughly 79,000, 15% have a hit. Unmarked numbers belong to inactive results. Active and inactive are the calls of the source. No stated cut-off is given here; in the data, active means growth inhibition above about 70%; inactive means the rest.

For `C[N+]1(C)CCCC(OCCCCCCCCCCCCCCOC2CCC[N+](C)(C)C2)C1` (stereo not given), the growth inhibition in assay [1] (setting [7]) was 14%; in assay [1] (setting [8]), 95% (active); in assay [1] (at 50.0 µM), 87.9% (active); in assay [2] (setting [7]), 34%; in assay [2] (setting [8]), 98% (active); in assay [2] (at 50.0 µM), 80.5% (active). In addition, the growth inhibition in assay [3] (setting [7]) is 35%; in assay [3] (setting [8]), 97% (active); in assay [3] (at 50.0 µM), 98.8% (active); in assay [4] (setting [7]) it was 37%; in assay [4] (setting [8]), 92% (active); in assay [4] (at 50.0 µM), 98.2% (active). Moreover, the growth inhibition was 37% in assay [5] (setting [7]); 94% (active) in assay [5] (setting [8]); 97.6% (active) in assay [5] (at 50.0 µM); 77% (active) in assay [6] (setting [7]); 97% (active) in assay [6] (setting [8]); 99% (active) in assay [6] (at 50.0 µM).

Consider `O=C1c2ccccc2C(=O)c2c(NCCNCCO)ccc(O)c21`, for which the growth inhibition in assay [1] (setting [7]) is 37%; in assay [1] (setting [8]), 93% (active); in assay [1] (at 50.0 µM), 85% (active); in assay [2] (setting [7]), 19%; in assay [2] (setting [8]) it was 94% (active); in assay [2] (at 50.0 µM) it was 84.7% (active). Further, the growth inhibition in assay [3] (setting [7]) is 51%; in assay [3] (setting [8]), 91% (active); in assay [3] (at 50.0 µM) it was 86.5% (active); in assay [4] (setting [7]) it was 53%; in assay [4] (setting [8]) it was 60%; in assay [4] (at 50.0 µM) it was 49.7%. Further, the growth inhibition was 44% in assay [5] (setting [7]); 86% (active) in assay [5] (setting [8]); 85.3% (active) in assay [5] (at 50.0 µM); 24% in assay [6] (setting [7]); 88% (active) in assay [6] (setting [8]); 85.8% (active) in assay [6] (at 50.0 µM).

For the compound `O=C(Cc1nc2ccccc2s1)Nc1cccc(C(F)(F)F)c1`, the growth inhibition is 41% in assay [1] (setting [7]); 98% (active) in assay [1] (setting [8]); 92.2% (active) in assay [1] (at 50.0 µM); 39% in assay [2] (setting [7]); 100% (active) in assay [2] (setting [8]); 93.7% (active) in assay [2] (at 50.0 µM). The growth inhibition in assay [3] (setting [7]) is 54%; in assay [3] (setting [8]) it was 99% (active); in assay [3] (at 50.0 µM) it was 94.7% (active); in assay [4] (setting [7]), 32%; in assay [4] (setting [8]), 98% (active); in assay [4] (at 50.0 µM), 92.6% (active). In addition, the growth inhibition in assay [5] (setting [7]) is 35%; in assay [5] (setting [8]) it was 99% (active); in assay [5] (at 50.0 µM) it was 92.4% (active); in assay [6] (setting [7]), 64%; in assay [6] (setting [8]), 99% (active); in assay [6] (at 50.0 µM), 93% (active).

As for `CC1CCN(CCOC(=O)C(c2ccccc2)C2C=CCCC2)C1C` (stereo not given), the growth inhibition in assay [1] (setting [7]) is 16%; in assay [1] (setting [8]), 59%; in assay [1] (at 50.0 µM), 81.1% (active); in assay [2] (setting [7]), 45%; in assay [2] (setting [8]), 71% (active); in assay [2] (at 50.0 µM), 58.9%. The growth inhibition in assay [3] (setting [7]) was 53%; in assay [3] (setting [8]), 80% (active); in assay [3] (at 50.0 µM) it was 84.5% (active); in assay [4] (setting [7]), 16%; in assay [4] (setting [8]) it was 53%; in assay [4] (at 50.0 µM), 86.9% (active). Moreover, the growth inhibition in assay [5] (setting [7]) is 16%; in assay [5] (setting [8]), 50%; in assay [5] (at 50.0 µM), 62%; in assay [6] (setting [7]) it was 54%; in assay [6] (setting [8]), 78% (active); in assay [6] (at 50.0 µM), 77.5% (active).

`O=C(NNc1ccccc1)C(O)C(=O)C(O)C(O)C(O)CO` (stereo not given): the growth inhibition in assay [1] (setting [7]) is 1%; in assay [1] (setting [8]) it was 27%; in assay [1] (at 50.0 µM) it was 9.45%; in assay [2] (setting [7]) it was -1%; in assay [2] (setting [8]), 8%; in assay [2] (at 50.0 µM) it was 21.9%. Moreover, the growth inhibition is 9% in assay [3] (setting [7]); 6% in assay [3] (setting [8]); 61.8% in assay [3] (at 50.0 µM); -2% in assay [4] (setting [7]); 14% in assay [4] (setting [8]); -14.1% in assay [4] (at 50.0 µM). The growth inhibition is 8% in assay [5] (setting [7]); 34% in assay [5] (setting [8]); 80% (active) in assay [5] (at 50.0 µM); 5% in assay [6] (setting [7]); 28% in assay [6] (setting [8]); 75.2% (active) in assay [6] (at 50.0 µM).

For `CCC(=O)NC1=CCC(C(C)(C)C)CC1` (stereo not given), the growth inhibition in assay [1] (setting [7]) is 2%; in assay [1] (setting [8]), -4%; in assay [1] (at 50.0 µM), 10.2%; in assay [2] (setting [7]), 1%; in assay [2] (setting [8]) it was 4%; in assay [2] (at 50.0 µM), -5.55%. In addition, the growth inhibition was 1% in assay [3] (setting [7]); 4% in assay [3] (setting [8]); -0.5% in assay [3] (at 50.0 µM); 4% in assay [4] (setting [7]); -4% in assay [4] (setting [8]); 7.9% in assay [4] (at 50.0 µM). Also, the growth inhibition in assay [5] (setting [7]) was 9%; in assay [5] (setting [8]), 18%; in assay [5] (at 50.0 µM), 42.5%; in assay [6] (setting [7]), 0%; in assay [6] (setting [8]), -1%; in assay [6] (at 50.0 µM) it was -5.45%.

As to `c1ccc(Nc2nnc3nc(-c4ccccc4)c(-c4ccccc4)nn23)cc1`, the growth inhibition is 12% in assay [1] (setting [7]); 60% in assay [1] (setting [8]); 65.2% in assay [1] (at 50.0 µM); 12% in assay [2] (setting [7]); 82% (active) in assay [2] (setting [8]); 55.1% in assay [2] (at 50.0 µM). The growth inhibition in assay [3] (setting [7]) was 19%; in assay [3] (setting [8]), 91% (active); in assay [3] (at 50.0 µM), 91.5% (active); in assay [4] (setting [7]), -1%; in assay [4] (setting [8]), 41%; in assay [4] (at 50.0 µM), 33%. Also, the growth inhibition was 6% in assay [5] (setting [7]); 39% in assay [5] (setting [8]); 36.1% in assay [5] (at 50.0 µM); 5% in assay [6] (setting [7]); 84% (active) in assay [6] (setting [8]); 70.1% (active) in assay [6] (at 50.0 µM).

Consider `O=C1CCC(C(c2ccccc2)(c2ccccc2)c2ccccc2)CC1=O` (stereo not given), for which the growth inhibition is 0% in assay [1] (setting [7]); 99% (active) in assay [1] (setting [8]); -11.1% in assay [1] (at 50.0 µM); -1% in assay [2] (setting [7]); 98% (active) in assay [2] (setting [8]); 16.9% in assay [2] (at 50.0 µM). For the same compound, the growth inhibition in assay [3] (setting [7]) is 0%; in assay [3] (setting [8]) it was 99% (active); in assay [3] (at 50.0 µM) it was -5.2%; in assay [4] (setting [7]), -14%; in assay [4] (setting [8]) it was 99% (active); in assay [4] (at 50.0 µM), 22.5%. In addition, the growth inhibition is -3% in assay [5] (setting [7]); 99% (active) in assay [5] (setting [8]); 0.85% in assay [5] (at 50.0 µM); -1% in assay [6] (setting [7]); 99% (active) in assay [6] (setting [8]); -10.2% in assay [6] (at 50.0 µM).

As for `CC(SC1=CC(=O)c2c(Cl)ccc(O)c2C1=O)C(=O)O` (stereo not given), the growth inhibition was 10% in assay [1] (setting [7]); 13% in assay [1] (setting [8]); 5.7% in assay [1] (at 50.0 µM); 2% in assay [2] (setting [7]); 16% in assay [2] (setting [8]); 1.25% in assay [2] (at 50.0 µM). For the same compound, the growth inhibition was 22% in assay [3] (setting [7]); 30% in assay [3] (setting [8]); -25.1% in assay [3] (at 50.0 µM); -9% in assay [4] (setting [7]); 7% in assay [4] (setting [8]); -47.5% in assay [4] (at 50.0 µM). Besides, the growth inhibition in assay [5] (setting [7]) is 0%; in assay [5] (setting [8]), 17%; in assay [5] (at 50.0 µM), 6%; in assay [6] (setting [7]), 3%; in assay [6] (setting [8]), 26%; in assay [6] (at 50.0 µM), 8.35%.

For `Cc1ccc(Cc2n[nH]c(=O)[nH]2)cc1`, the growth inhibition was 32% in assay [1] (setting [7]); 35% in assay [1] (setting [8]); -28.9% in assay [1] (at 50.0 µM); 18% in assay [2] (setting [7]); 14% in assay [2] (setting [8]); -45.1% in assay [2] (at 50.0 µM). Further, the growth inhibition in assay [3] (setting [7]) is 30%; in assay [3] (setting [8]), 33%; in assay [3] (at 50.0 µM), -35.7%; in assay [4] (setting [7]), 17%; in assay [4] (setting [8]) it was 30%; in assay [4] (at 50.0 µM), -2.5%. In addition, the growth inhibition in assay [5] (setting [7]) was 26%; in assay [5] (setting [8]) it was 22%; in assay [5] (at 50.0 µM) it was -26.3%; in assay [6] (setting [7]), 45%; in assay [6] (setting [8]), 52%; in assay [6] (at 50.0 µM) it was -31.6%.
